# In PubChem BioAssay AID504937 (National Center for Advancing Translational Sciences (NCATS), 2011):
# Hit rate of the full screen: of about 340,000 compounds, about 20 (0.006%) were called active. Calls come from the whole dose curve; as a rule, active = well fitted inhibition curve with a large enough effect; inconclusive = small, poorly fitted or top-dose-only effect; inactive = no such curve, though single readings can be large or run the other way. What follows is part of a selection rich in actives, with near analogues and random picks from the rest. Entries that show only a call come without a potency.
# Target: Sphingomyelin phosphodiesterase (Homo sapiens) (UniProt P17405)
# Assay: Inhibitors of Secretory Acid Sphingomyelinase (S-ASM): qHTS
# Conditions: placental ASM, HMU-PC fluorogenic substrate, 60 min; series mostly up to 57.5 µM
# Excerpt: Atherosclerosis is the underlying process for cardiovascular disease and thus is a major contributor to disease burden in the population. […] Thus, selective small molecule inhibitors of S-ASM should block LDL modification and reduce aortic LDL retention and may serve as new agents for the treatment of atherosclerosis. In a collaboration between National Heart, Lung, and Blood Institute and the NCGC a high-throughput amenable screen was developed to identify potent and selective small molecule inhibitors of S-ASM. This enzymatic, fluorescent screen uses an ASM enzyme preparation derived from human placenta and was tested against the NIH Molecular Libraries Small Molecule Repository (MLSMR). NIH Chemical Genomics Center [NCGC] NIH Molecular Libraries Probe Centers Network [MLPCN] MLPCN Grant: MH093173-01 Assay Submitter (PI): Alan Remaley, National Heart, Lung, and Blood Institute and Wei Zhen, NIH Chemical Genomics Center
# Two microliters of ASM enzyme (1:150 dilution from stock) are dispensed in 1536-well plate. 23 nL of compound and control are pinned into assay plate using the Kalypsys pintool. The plates are then incubated for 10 minutes at ambient room temperature. Then, 2 uL of the flurogenic substrate, HMU-PC0, (9 uM final) are added to the plate. An incubation for 60 minutes takes place at 37 masculineC. After that, 4 uL of stop solution is added to raise the pH to 10 to end the kinetic reaction. Plate is read on ViewLux, with detection set at Ex = 386 (10) nm and Em = 447 (10) nm.
# Potency is the fitted concentration of half-maximal effect.
# Sphingomyelin phosphodiesterase (Homo sapiens), sequence (P17405 47-631 limits assumed): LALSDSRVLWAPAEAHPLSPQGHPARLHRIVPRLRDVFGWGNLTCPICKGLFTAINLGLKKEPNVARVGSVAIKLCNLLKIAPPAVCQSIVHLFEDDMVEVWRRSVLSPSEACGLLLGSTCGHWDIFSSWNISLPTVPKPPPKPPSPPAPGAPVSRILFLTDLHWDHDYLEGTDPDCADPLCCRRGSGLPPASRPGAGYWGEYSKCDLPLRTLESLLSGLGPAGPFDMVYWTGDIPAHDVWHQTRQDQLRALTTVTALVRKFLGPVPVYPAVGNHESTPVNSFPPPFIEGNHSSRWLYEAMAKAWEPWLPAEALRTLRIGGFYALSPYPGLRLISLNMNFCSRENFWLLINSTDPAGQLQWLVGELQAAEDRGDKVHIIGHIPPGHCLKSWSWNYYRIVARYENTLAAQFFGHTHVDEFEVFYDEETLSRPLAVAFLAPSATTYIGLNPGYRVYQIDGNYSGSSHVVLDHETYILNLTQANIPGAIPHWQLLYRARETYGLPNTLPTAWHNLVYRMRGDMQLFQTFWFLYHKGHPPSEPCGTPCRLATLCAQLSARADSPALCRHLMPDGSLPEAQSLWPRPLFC
row,Structure (SMILES),Potency
1,COc1cccc(-n2c(=S)sc3c(=O)n(-c4ccccc4C)c(SCC(=O)O)nc32)c1,inactive
2,Cc1c(C(C)CCCO)oc(=O)c2c1Oc1c(C)c(C(C)C[C@@H](C)O)oc(=O)c1C2 (some centres not stated),inactive
3,COCC(=O)N(C)[C@H]1C[C@H]2c3cc(Oc4ccccc4C)ccc3CCN2C(=O)[C@H]1[C@H](C)O,inactive
4,C=CCN1C(=O)c2ccc(C(=O)N3CCC(C(=O)OCC)CC3)cc2C1=O,inactive
5,CC(C)Cn1cnc2c1c(=O)n(CC(=O)NN)c(=O)n2Cc1ccccc1,inactive
6,Cc1cc(OCC(=O)N(C)c2c(N)n(Cc3ccccc3)c(=O)[nH]c2=O)c(C(C)C)cc1Cl,inactive
7,CC(C)CN(C(=O)c1cccc(S(=O)(=O)N2CCCCC2)c1)C1CCS(=O)(=O)C1 (configuration not stated),inactive
8,COc1ccc(CNC(=O)CN(C(=O)c2csnn2)c2cnc3ccccc3c2)cc1,inactive
9,COc1cccc(NC(=O)CSc2nnc(Cc3ccc(OC)c(OC)c3)o2)c1,inactive
10,CC(=O)N1c2ccc(S(=O)(=O)N(C)CC(=O)N(C)Cc3ccccc3)cc2CC1C (configuration not stated),inactive
11,Cc1ccc(N(C(=O)CNC(=O)c2ccco2)C(C(=O)NC2CCCC2)c2ccncc2)cc1 (configuration not stated),inactive
12,Cc1c(C)c2c(OCC(=O)N[C@@H](C(=O)O)c3ccccc3)cc3c(c2oc1=O)CCC(C)(C)O3,inactive
13,Cc1cccc(NC(=O)Cn2cc(C(=O)c3ccco3)c3ccccc32)c1,inactive
14,CC1CCCCC1NC(=O)CCS(=O)(=O)c1cccc2nonc12 (configuration not stated),inactive
15,Cc1cccc(-[n+]2c(-c3cccc(Br)c3)[nH]c3nc4ccccc4nc32)c1,inactive
16,Nc1ccccc1C(=O)NC1CCCCNC1=O (configuration not stated),inactive
17,Nc1cccc2c1C(=O)N(Cc1nnc(-c3ccccc3Br)o1)C2=O,inactive
18,Cc1nn(Cc2ccc(C(=O)N3N=C(C(F)F)CC3(O)C(F)F)cc2)c(C)c1[N+](=O)[O-] (configuration not stated),inactive
19,COc1ccc(NC(=O)NN2CCN(C)CC2)c(OC)c1,inactive
20,Cc1ccc(S(=O)(=O)Nc2ccccc2CNc2c(C)n(C)n(-c3ccccc3)c2=O)cc1,inactive
21,O=C1c2ccccc2C2=Nc3ccccc3SC(c3ccccc3F)C12 (configuration not stated),inactive
22,CC(=O)c1cccc(NC(=O)C2CCCN(S(=O)(=O)c3cccc4nonc34)C2)c1 (configuration not stated),inactive
23,Cc1ccc(C(=O)NCC(=O)NCc2cc(=O)n(C)c(=O)n2C)cc1,inactive
24,CCC(CC)C(=O)Nc1ccc(S(=O)(=O)Nc2nccs2)cc1,inactive
25,CCCn1nnc(NC(=O)COc2ccc(CC)cc2)n1,inactive
26,COc1ccccc1CCNS(=O)(=O)c1cc2c3c(c1)C(C)C(=O)N3CCC2 (configuration not stated),inactive

row,Structure (SMILES),Potency
1,Cc1ccc(-c2nc(C)sc2CC(=O)OCC(=O)Nc2c(F)cccc2F)cc1,inactive
2,O=C(NCC(=O)N(CC1CCCO1)C(C(=O)NC1CCCCC1)c1ccccc1)c1ccco1 (configuration not stated),inactive
3,O=S(=O)(c1ccc(F)cc1)N1CCN(C(=S)NCc2ccco2)CC1,inactive
4,O=S(=O)(c1ccccc1)N1CCC(c2ccccc2)CC1,inactive
5,CCOc1ccc(N2C(=O)Nc3ccccc3C2(O)C(=O)NCc2ccco2)cc1 (configuration not stated),inactive
6,CSCCC(=O)N1CCCC(CNC(=O)c2ccccc2Cl)C1 (configuration not stated),inactive
7,CSCCC(NC(N)=O)C(=O)N(C)CC(=O)Nc1ccc(C)cc1 (configuration not stated),inactive
8,CCOc1ncccc1C(=O)OCC(=O)Nc1cccc(S(=O)(=O)N2CCCCCC2)c1,inactive
9,CSCCC(NC(=O)c1ccccc1)C(=O)N1CCN(Cc2ccc(Cl)cc2)CC1 (configuration not stated),inactive
10,COc1ccc(C(C(=O)NC2CCCCC2)N(C(=O)Cc2c[nH]c3ccccc23)c2ccccc2)cc1OC (configuration not stated),inactive
11,CCn1c(O)c2ccc(C(=O)N=NC(=O)c3cccnc3)cc2c1O,inactive
12,Cc1cccc(OCC(=O)OCC(=O)Nc2ccc(Cl)cn2)c1,inactive
13,CN(C(=O)c1ccccc1)c1nccnc1C#N,inactive
14,COc1ccc(C(=O)N(C)CC(O)c2ccccc2)cc1OC1CCN(C(C)=O)CC1 (configuration not stated),inactive
15,CC1CCN(c2ccc(S(=O)(=O)Nc3cc(C(=O)O)cc(C(=O)O)c3)cc2[N+](=O)[O-])CC1,inactive
16,COc1ccc(CN2CCOC2=O)cc1OC,inactive
17,Cc1ccc(S(=O)(=O)NC(C)C(=O)NCc2ccc(Cl)cc2)cc1 (configuration not stated),inactive
18,O=C1COc2c1ccc(O)c2O,inactive
19,CC1C(=O)N2CCCc3cc(S(=O)(=O)NCc4ccc(F)cc4)cc1c32 (configuration not stated),inactive
20,CCOC(=O)c1cc(-c2ccc(F)cc2)n(CC(=O)NCc2ccccn2)c1C,inactive
21,O=C1/C(=C/c2ccc(F)cc2)SC(=S)N1NS(=O)(=O)c1ccccc1,inactive
22,COc1ccc(Cl)cc1C=CC=NNC(=O)c1ccncc1,inactive
23,Cc1ccc(N(C(=O)c2snc(C(N)=O)c2N)C(C(=O)NCC2CCCO2)c2c[nH]c3ccccc23)cc1 (configuration not stated),inactive
24,COCc1c(C(=O)N/N=C(\C)c2ccncc2)nnn1-c1nonc1N,inactive
25,CCOC(=O)c1c(C2CC2)csc1NC(=O)CSCc1c(C)noc1C,inactive
26,COc1ccc2c(C)c(CCC(=O)NC3CC3)c(=O)oc2c1C,inactive

row,Structure (SMILES),Potency
1,O=C(c1ccc(F)cc1)N1CCC(C(=O)N2CCN(S(=O)(=O)c3ccccc3Br)CC2)CC1,inactive
2,CCOC(=O)c1ccccc1NC(=S)N1CCC(C(N)=O)CC1,inactive
3,COc1cccc(N(C(=O)c2ccn[nH]2)C2(C(=O)Nc3c(C)cccc3C)CCCCC2)c1,inactive
4,COc1ccc(CN2CCC(n3nccc3NC(=O)CCCc3ccccc3)CC2)cc1C,inactive
5,CCOC(=O)C1CCN(C(=O)C2CCN(S(=O)(=O)CC)CC2)CC1,inactive
6,COc1cc(OC)cc(C(=O)Nc2nnc(SCC(=O)NCC3CCCO3)s2)c1 (configuration not stated),inactive
7,COc1ccc(C2/C=C\CN(CC(C)C)CC(=O)N2Cc2ccc(F)cc2)cc1 (configuration not stated),inactive
8,COC(=O)[C@@H]1C[C@@]2(O)[C@H](O)[C@H](O)[C@H](O)C[C@H]2N1Cc1ccc(C)s1,inactive
9,CCN(CC(=O)NCc1cccs1)C(=O)/C=C/c1ccc(C)cc1,inactive
10,NS(=O)(=O)c1ccc(NC(=S)NNC(=O)c2cccs2)cc1,inactive
11,O=C(N/N=C/c1cccc2cccnc12)[C@H]1C[C@@H]1c1ccccc1,inactive
12,CC(C)Cn1c(SCC(=O)Nc2ccc(Cl)cc2F)nc(O)cc1=O,inactive
13,O=C(NNS(=O)(=O)c1ccc(F)cc1)C1CCCCC1,inactive
14,N=C1C(=O)OCC1c1ccccc1NC(=O)CN1CCCCC1 (configuration not stated),inactive
15,COc1cc(/C=C2\SC(=S)N(Nc3ncc(C(F)(F)F)cc3Cl)C2=O)cc(OC)c1OC,28.2 µM (active)
16,CSCCC(NS(=O)(=O)c1ccc2c(c1)oc(=O)n2C)C(=O)NC1CCCc2ccccc21 (configuration not stated),inactive
17,Cc1ccc2nc(SCC(=O)Nc3cccc4ccccc34)nc(=O)n2c1,inactive
18,O=C(Nc1cccnc1Oc1ncnc2cc(Cl)ccc12)c1ccc(F)cc1,inactive
19,S=c1[nH]nc(Nc2ccccc2)s1,inactive
20,Cn1c(=O)n(C)c(=O)n(CC(=O)N2CCCCC2)c1=O,inactive
21,CC(=O)C1=C(C)NC2=C(C(=O)CC(C)(C)C2)C1C (configuration not stated),inactive
22,CS(=O)(=O)N(Cc1ccccc1Cl)c1ccc(C(=O)NCc2cccnc2)cc1,inactive
23,Cn1c(=O)c2c(n(Cc3ccccc3)c1=O)NC(=O)C2CC(=O)N1CCc2ccccc2C1 (configuration not stated),inactive
24,Cc1cccc(C(=O)O)c1[N+](=O)[O-],inactive
25,COC(=O)c1ccc(CN2CCCC(C(=O)Nc3cccc(-n4cnnn4)c3)C2)cc1 (configuration not stated),inactive
26,O=S1(=O)CCN2C(=N1)SC1=C2CCN(Cc2ccccc2)C1,inactive

row,Structure (SMILES),Potency
1,COC(=O)C1=C(C)N(C)C(C)=C(C(=O)OC)C1c1cccc(Br)c1,inactive
2,CCC(C)N1C(=O)S/C(=C/c2ccc(Sc3nc4ccccc4[nH]3)o2)C1=O (configuration not stated),inactive
3,COc1ccc(SCCN2CCN(CC(C)C)CCC2=O)cc1,inactive
4,CN(c1ccc2nc3ccccc3c(=O)n2n1)C1CCCCC1,inactive
5,CSc1nnc(-c2ccc(C(F)(F)F)cn2)o1,inactive
6,COC(=O)c1ccc(C2NC(=O)NC(C)=C2C(=O)N(C)C)cc1 (configuration not stated),inactive
7,CCOC(=O)c1cc(S(=O)(=O)NCCc2ccc(OC)c(OC)c2)cn1C,inactive
8,CCOC(=O)C1(Cc2cccc(OC)c2)CCN(Cc2csc(C(C)=O)c2)CC1,inactive
9,CC[C@@]12C(=O)N(c3ccccc3)C(=O)N1[C@H](c1ccc(Br)cc1)[C@@H]1C(=O)N(C(C)(C)C)C(=O)[C@@H]12,inactive
10,O=C(O)CSCC(=O)Nc1ccc(C(F)(F)F)cc1,inactive
11,C=CCC(Nc1ccccc1)c1cccc(OC)c1OC (configuration not stated),inactive
12,O=C(CSc1nc2[nH]c(=O)[nH]c(=O)c2s1)Nc1cccc(F)c1,inactive
13,COc1cc(/C=C/C(=O)N2c3ccccc3Sc3ccc(C(F)(F)F)cc32)cc(OC)c1OC,inactive
14,CCOc1ccc(-c2nc(C)sc2CC(=O)O)cc1,inactive
15,Cc1ccc(S(=O)(=O)NC(=O)c2cccc(C)c2)cc1,inactive
16,CC/C(Cc1ccccc1)=N/NC(=O)CCn1nnc2ccccc21,inactive
17,Cc1ccsc1/C=N/NC(=O)Cc1cc(=O)[nH][nH]1,inactive
18,CCOC(=O)C1=CN(Cc2ccc(Br)cc2)S(=O)(=O)N(C)C1C (configuration not stated),inactive
19,COc1ccc([C@H]2CC(=O)C=C(c3ccc(OC(F)(F)F)cc3)C2)cc1OC,inactive
20,COc1nc(OC)nc(N(C)CCO)n1,inactive
21,COc1ccc2c(c1)C(NS(=O)(=O)OCC(Cl)(Cl)Cl)CCC2 (configuration not stated),inactive
22,O=C1N[C@H](Cc2c[nH]c3ccccc23)COC(=O)[C@H](Cc2ccc(F)cc2)C/C=C\C[C@H]1CC(=O)N(CCO)Cc1ccccc1,inactive
23,O=S(=O)(NCCCN1CCOCC1)c1ccc(F)c(Cl)c1,inactive
24,CCCn1c(C)cc(C(=O)COC(=O)c2c(C)nn(-c3ccccc3)c2C)c1C,inactive
